Laboratory results reported in the supplement of paper PMC10338343.
± gives the standard deviation.

Tested on: EfPiwi piRISC loaded with L1MC piRNA (26 nt)
Assay: pre-steady-state target cleavage rate (min^-1); auxiliary factor: 500 nM Ephydatia muelleri Gtsf1; guide: L1MC piRNA 5'p-UAACUAAAUACUAUGCAAGCUGUAGG; MIWI and MILI are mouse PIWI proteins and EfPiwi is from a freshwater sponge; tags in brackets are library labels; higher = faster piRNA-guided slicing of the target
Method in brief: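 In Cleave-'n-Seq, a transcribed, DNA-blocked target RNA library (0.1 nM) was combined with 1 nM active affinity-purified piRISC bearing one synthetic guide, with or without 500 nM GTSF1 partner protein. Reactions ran in HEPES–potassium acetate buffer at 33 °C for 0–8 or 0–960 min. Uncleaved targets were sequenced and normalised to depth and to weakly complementary targets, three trials were pooled, and k3 was capped at 0.0001 min^-1. The pre-steady-state cleavage rate was obtained by fitting a burst-and-steady-state model.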

Sequence	pre-steady-state target cleavage rate
UCCUGGUACAGCUAGCAUAGUAAUUAGUUA	0.00407 ± 0.0023
UCCUGGAUCAGCUUGCAAUAGUAUUUAGUUA	0.0153 ± 0.0038
UCCUCCAACAGCUAGCAUAGUAUUUAGUUA	0.00798 ± 0.0027
UCCUGGAUGUCGAACGUUAGUAUUUAGUCA	< 0.0001
UCCUGGAUGUCGAACGUAUGUAUUUUGUUA	< 0.0001
UCCUCCUUCAGCUUGCAUAGUAUUAAGUUA	0.00716 ± 0.0031
UCCUGCAUCAGCUUGCAUAGUAUUUACAAA	0.00323 ± 0.0016
UCCUGCUACAGCUUGCAUAGUAUGUAGUUA	0.00311 ± 0.0014
UCCUGGAUGUCCUUGCAUAUUAUUUAGUUA	0.00283 ± 0.0025
UCCUCCUACAGCUUCCAUAGUAUUUAGAUA	0.00393 ± 0.0021
UCCUGCAACAGCUUGCAUACUAUUUAGUUA	0.0112 ± 0.0029
UCCUGGAUGUGCUUCCAUAGUAUUUAGAAA	0.00625 ± 0.0039
UCCUGGAUGUCGAACGUUAGUAUGUUAGUUA	< 0.0001
UCCUGGAUGUCGAACGUAAGUAUUUCAGUUA	< 0.0001
UCCUGCUACAGCUUGCAUAGUAUUUAGCUA	0.00339 ± 0.0014
UCCUCCUACAGCUUGCAUAGUAUUUAGGUUA	0.00552 ± 0.0017
UCCUGGAUGUCGAACGAUAGUAUUUAGGUA	< 0.0001
UCCUGGAUGAGCUUGCAUGGUAUUUAGUUA	0.0127 ± 0.0045
UCCUGGAUGUGCUUGCAUAGUAUUUAGCUA	0.00363 ± 0.0021
UCCUGGAUCAGCUGGCAUAGUAUUUAGUUA	0.0104 ± 0.0026

Sequence	pre-steady-state target cleavage rate
UCCUGGAUGUGCUUGCAUACUAUUUAGAUA	0.00202 ± 0.0015
UCCUGGAUCAGCUUGGCAUAGUAUUUAGUUA	0.0127 ± 0.0034
UCCUCCUACGGCUUGCAUAGUAUUUAGUUA	0.0667 ± 0.017
UCCUGCUACAGCUUGCAUAGUAAUUAGUUA	0.0061 ± 0.0022
UCCUGCUACAGCUUCCAUAGUAUUUAGAUA	0.00303 ± 0.00093
UCCUGGUACAGCUUCCAUAGUAUUUAGUAA	0.00378 ± 0.0022
UCCUGGAUCAGCUUCCAUAGUAUUUAGAUA	0.00231 ± 0.0018
UCCUGGAUGUCGAUGCUUAGAAUUUAGUUA	< 0.0001
UCCUGCUACAGCUUGGUAAGUAUUUAGUUA	0.00341 ± 0.0025
UCCUGCUACACCUUGCAUAGUAUUUAGUAA	0.00559 ± 0.0032
UCCUGGAUCAGCUAGCAUAGUAUUUAGUAA	0.00362 ± 0.0032
UCCUGCUAGUCCUUGCAUAGUAUUUAGAAA	0.00294 ± 0.0025
UCCUGGUACUGGUUGCAUAGUAUUUAGUUA	0.0054 ± 0.0031
UCCUGGAUGUCGAUGCAUACUAUUAAGUUA	< 0.0001
UCCUGGAUGAGCUUGCAUAGUAAUUACAAA	0.00446 ± 0.0034
UCCUGGUACACCAUGCAUAGUAUUUAGUUA	0.00335 ± 0.0031
UCCUGCUACAGCUUGCAUAGUAUUAUGUAA	0.00194 ± 0.0019
UCCUGGAACAGCUUGCAUAGUUUUUAGAUA	0.00205 ± 0.0016
UCCUGGAACAGCUUGCAUAGUAUUUACGUUA	0.00579 ± 0.0024
UCCUGGAUGUCGUUGCAAACUAUUUAGUUA	< 0.0001
